CDK5 inh: inhibitors of human CDK5/p35 kinase, primary screen, biochemical, single concentration; Cyclin-dependent kinase 5 (Homo sapiens) + Cyclin-dependent kinase 5 activator 1 (Homo …; Recombinant CDK5/p35, ADP-Glo luminescence, 60 min; inhibition, % at 10 µM; hit rate 0.01% among 330,000; AID 488839, 2010;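 active = highest replicate inhibition of at least 50% and at least 75% of replicates reaching 50%; inconclusive = only one of the two criteria met; inactive = both criteria failed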
Glyco luc inh: increase of ERlucT glycosylation luciferase signal, primary screen, N-linked glycosylation inhibitor project, D54 ERlucT cells, luminescence, set 2. D54 ERlucT glycosylation luciferase reporter, 24 h; percent of 100 nM tunicamycin response. reporter increase, % at 12.5 µM. hit rate 0.23% among 360,000;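 active = mean luciferase reporter signal, scaled so untreated is 0 and the glycosylation-blocking control 100, at or above a set limit in every replicate; inconclusive = mean reaches the limit but not every replicate does; inactive = mean below the limit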;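 note: luciferase carries N-glycosylation sites so blocking glycosylation raises the light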
SUMO Mot1 rescue: yeast Mot1-301 growth rescue at high temperature, primary screen, SUMOylation pathway inhibitor project, S. cerevisiae, ATP luminescence, 38.5C; S. cerevisiae Mot1-301 growth rescue; percent above DMSO median, 100 means doubled; growth rescue, % at 18.8 µM; hit rate 1% among 320,000;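 active = every valid replicate shows activation above 250% relative to neutral control wells; inactive = the rest, any valid replicate at or below 250%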
CASP6 VEID inh: human caspase-6 inhibitors, primary screen, biochemical, VEID-R110 fluorescence, single point, set 2 | P55212 | purified caspase-6, Z-VEID-R110 cleavage fluorescence | inhibition, % at 12.5 µM | hit rate 0.53% among 350,000 | AID 686996, 2013;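 active = mean inhibition across replicates at least about 35%, with every replicate also reaching that limit, limit read from the data; inconclusive = only one of the two criteria met; inactive = neither criterion met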
NSD2 inh: NSD2 histone methyltransferase inhibitors, primary screen, biochemical, AlphaScreen, single concentration, set 2 | Histone-lysine N-methyltransferase NSD2 (Homo sapiens), O96028 | NSD2 peptide methylation, 120 min | inhibition, % at 12.5 µM | hit rate 0.54% among 310,000; in the data active = inhibition above about 50%
Target sequence (O96028 whole entry, looked up): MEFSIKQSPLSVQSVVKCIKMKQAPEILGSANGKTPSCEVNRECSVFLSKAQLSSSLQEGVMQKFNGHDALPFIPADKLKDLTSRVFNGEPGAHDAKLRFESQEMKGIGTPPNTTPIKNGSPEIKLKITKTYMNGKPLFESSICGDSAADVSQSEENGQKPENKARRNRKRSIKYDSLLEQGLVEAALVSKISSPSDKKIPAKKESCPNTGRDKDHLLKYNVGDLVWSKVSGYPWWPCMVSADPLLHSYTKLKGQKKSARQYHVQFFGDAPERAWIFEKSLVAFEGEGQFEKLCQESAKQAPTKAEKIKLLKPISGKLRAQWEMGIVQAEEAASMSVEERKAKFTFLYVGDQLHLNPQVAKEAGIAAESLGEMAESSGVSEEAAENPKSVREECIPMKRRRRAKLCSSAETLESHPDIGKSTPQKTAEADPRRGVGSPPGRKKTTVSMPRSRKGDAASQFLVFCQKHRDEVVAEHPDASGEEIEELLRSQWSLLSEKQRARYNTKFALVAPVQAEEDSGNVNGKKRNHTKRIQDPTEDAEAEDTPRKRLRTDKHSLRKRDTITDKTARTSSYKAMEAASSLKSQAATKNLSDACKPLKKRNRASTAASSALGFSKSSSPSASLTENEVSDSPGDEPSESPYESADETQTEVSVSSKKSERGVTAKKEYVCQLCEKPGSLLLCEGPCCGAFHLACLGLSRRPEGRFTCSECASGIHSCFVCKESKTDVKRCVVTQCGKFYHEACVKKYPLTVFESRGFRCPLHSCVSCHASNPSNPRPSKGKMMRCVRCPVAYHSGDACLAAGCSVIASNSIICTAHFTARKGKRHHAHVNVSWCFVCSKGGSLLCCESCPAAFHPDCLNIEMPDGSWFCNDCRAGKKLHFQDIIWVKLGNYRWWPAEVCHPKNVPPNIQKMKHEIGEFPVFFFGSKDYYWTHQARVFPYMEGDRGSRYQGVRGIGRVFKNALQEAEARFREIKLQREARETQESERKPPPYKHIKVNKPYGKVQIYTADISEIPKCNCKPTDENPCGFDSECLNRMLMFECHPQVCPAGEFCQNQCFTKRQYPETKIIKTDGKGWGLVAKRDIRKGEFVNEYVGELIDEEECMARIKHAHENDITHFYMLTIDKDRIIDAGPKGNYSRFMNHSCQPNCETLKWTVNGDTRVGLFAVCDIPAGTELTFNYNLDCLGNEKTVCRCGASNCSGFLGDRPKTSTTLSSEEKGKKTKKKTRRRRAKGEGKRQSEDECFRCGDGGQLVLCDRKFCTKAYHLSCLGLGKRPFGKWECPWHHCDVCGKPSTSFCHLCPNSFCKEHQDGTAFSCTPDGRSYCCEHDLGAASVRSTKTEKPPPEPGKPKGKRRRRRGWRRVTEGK
ALR inh: inhibitors of human ALR sulfhydryl oxidase, primary screen, biochemical, H2O2 detection, HRP-luminol luminescence, single point. FAD-linked sulfhydryl oxidase ALR (Homo sapiens), P55789. purified ALR, DTT oxidation. inhibition, % (concentration not given with the values). hit rate 3.8% among 290,000. AID 485317, 2010;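 active = mean replicate inhibition above about 79%, with every replicate also reaching it, limit read from the data; inconclusive = only one of the two criteria met; inactive = mean below limit and not every replicate reaching it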
A number is an active result; . = inactive; ? = inconclusive; / = no result shown. Sampled rows, rich in hits. Any-hit rate of the full collection: about 3.9%.

SMILES | CDK5 inh | Glyco luc inh | SUMO Mot1 rescue | CASP6 VEID inh | NSD2 inh | ALR inh
NC(=O)c1ccc(-n2c(CCC(=O)O)ccc2-c2cccs2)cc1 | . | . | . | . | . | 84
O=C(CSC1=Nc2ccccc2C2CC=NN12)NCc1ccco1 (centres undefined) | . | . | . | . | . | 98.6
COc1cc(/C=N/NC(=O)CCc2c(C)n[nH]c2C)ccc1O | . | . | . | / | . | 99
Oc1ccc(/C=N/n2c(-c3ccco3)csc2=Nc2cccnc2)c(O)c1 | . | . | . | / | . | .
CC(C)C(=O)Nc1ccc2c(c1)C(=O)N(C)[C@H]1CC[C@H](CC(=O)NCc3ccc(F)cc3)O[C@@H]1CO2 | / | / | / | . | / | /
COc1ccccc1C(=O)NCCC(=O)N1CCN(c2ccccc2O)CC1 | . | . | . | . | . | 91
C[C@@H]1CN([C@H](C)CO)C(=O)c2cc(NC(=O)C3CC3)ccc2O[C@H]1CN(C)S(=O)(=O)c1cccs1 | / | / | / | . | / | /
C[C@H](CO)N1C[C@H](C)[C@H](CN(C)S(=O)(=O)c2ccc(Cl)cc2)Oc2ccc(NC(=O)Cc3ccccc3)cc2CC1=O | / | / | / | . | / | /
COc1cc(C(=O)N/N=C/c2cn(Cc3ccccc3)c3ccccc23)ccc1O | . | . | . | . | . | 84.6
O=C(Cc1ccc(NS(=O)(=O)c2ccc(F)cc2)cc1)NCc1ccccc1 | . | . | . | / | / | /
CC(C)N(CC(=O)Nc1ccc(Cl)cc1C(F)(F)F)C(=O)CCl | . | 34 | . | . | . | /
COCC(=O)N1CC2(CN(Cc3ccc(OC)cc3)C2)c2c([nH]c3cc(OC)ccc23)[C@H]1CO | / | / | / | . | / | /
NC(=S)NN=Cc1nccc2ccccc12 | . | . | / | . | . | /
CCOc1c(O)ccc(C2NC(=O)N(C)C(C)=C2C(=O)OC)c1[N+](=O)[O-] (centres undefined) | . | . | . | . | . | 89
COc1ccc(NC(=O)Nc2ccc3c(c2)[C@H]2C[C@H](CC(=O)O)O[C@@H](CO)[C@H]2O3)cc1 | / | / | / | . | / | /
COc1ccc(NC(=O)N(C)C[C@H]2Oc3ccc(NC(=O)c4ccncc4)cc3CC(=O)N([C@H](C)CO)C[C@H]2C)cc1 | / | / | / | . | / | /
CC(C)(C)OC(=O)[C@H](Cc1ccccc1)NC(=O)c1nc[nH]c1C(=O)N1CCc2ccccc2C1 | . | 33 | . | . | / | /
COc1ccc(NC(=O)N(C)C[C@H]2Oc3ccc(NS(=O)(=O)c4ccc(OC)cc4)cc3C(=O)N([C@@H](C)CO)C[C@H]2C)cc1 | / | / | / | . | / | /
COc1ccc2c3c(n(C)c2c1)[C@@H](CO)N(Cc1ccc2c(c1)OCO2)CC31CN(C(=O)c2ccc3c(c2)OCO3)C1 | / | / | / | . | / | /
CC1=C/C(=C/N(C)C)C(=O)O1 | . | . | . | . | . | .
CN(C)CCCNC(=O)C[C@@H]1CC[C@H](NC(=O)c2ccccc2F)[C@@H](CO)O1 | / | / | / | . | / | /
c1ccc(N2N=C(c3cccs3)CC2c2ccco2)cc1 (centres undefined) | . | . | . | / | . | 97.5
O=C(NCC[C@H]1CC[C@H](NC(=O)c2cnccn2)[C@H](CO)O1)Nc1ccc(Cl)cc1 | / | / | / | . | / | /
O=C1c2ccccc2C(=O)N1CC(O)Cn1nnc2ccccc21 (centres undefined) | . | . | . | / | . | .
Cc1c(C(=O)OCC(=O)Nc2c(C)n(C)n(-c3ccccc3)c2=O)oc2ccccc12 | . | . | . | . | . | 99
C/C(O)=C\c1nc2ccccc2oc1=O | . | . | . | / | . | 95

Source: PubChem BioAssay (Broad Institute)
